Screening results from PubChem BioAssay.
HTT ATP protect – cytoprotection in Huntington HTT-Q103 PC12 cell model. PC12 HTT-Q103 induced, cytoprotection, ATP luminescence, 40 h. Potency, µM (series often up to 56.4 µM), for inactives: cytoprotection (ATP increase), usual class: activators. 0.14% of 230,000 active; note: % of control where 0% means no effect; nearly all actives have a fitted effect of over 45% in size
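PC12 cells stably carrying ecdysone-inducible Htt exon 1 (Q103)–GFP were induced with 100 nM tebufenozide (final) alongside library compounds in a dose series. Cytoprotection was scored as retained ATP by ATPlite luminescence.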
HttQ103 aggreg – inhibitors of mutant huntingtin aggregate formation in PC12 cells; PC12 HttQ103-GFP aggregates, Acumen cytometry, 40 h; Potency, µM (top dose mostly 46.1 µM), for inactives: top-dose activity change, negative = inhibition, usual class: inhibitors; 1.1% of 220,000 active; AID 1688; note: % is set by controls: 0 for no effect and ±100 for the full control effect; nearly all actives have a fitted effect of over 60% in size
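Huntingtin Q103 exon 1–GFP aggregates in induced PC12 cells (100 nM tebufenozide) were quantified by cytometry from lysates, with compounds dosed in titration.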
ALDH1A1 inh – blocks purified human ALDH1A1 activity; 7.3% of 220,000 active; P00352; Purified ALDH1A1, NADH fluorescence, propionaldehyde substrate; Potency, µM (series often up to 75.3 µM), for inactives: top-dose activity, negative = inhibition, most hits filed as inhibitors; active = well fitted inhibition curve with a large enough effect, not every such curve was filed as active; inconclusive = small, poorly fitted or top-dose-only effect, or another doubt; inactive = no such curve, though single readings can be large or run the other way;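 note: plate controls were no enzyme wells and a reference inhibitor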
Target sequence (P00352 whole entry, looked up): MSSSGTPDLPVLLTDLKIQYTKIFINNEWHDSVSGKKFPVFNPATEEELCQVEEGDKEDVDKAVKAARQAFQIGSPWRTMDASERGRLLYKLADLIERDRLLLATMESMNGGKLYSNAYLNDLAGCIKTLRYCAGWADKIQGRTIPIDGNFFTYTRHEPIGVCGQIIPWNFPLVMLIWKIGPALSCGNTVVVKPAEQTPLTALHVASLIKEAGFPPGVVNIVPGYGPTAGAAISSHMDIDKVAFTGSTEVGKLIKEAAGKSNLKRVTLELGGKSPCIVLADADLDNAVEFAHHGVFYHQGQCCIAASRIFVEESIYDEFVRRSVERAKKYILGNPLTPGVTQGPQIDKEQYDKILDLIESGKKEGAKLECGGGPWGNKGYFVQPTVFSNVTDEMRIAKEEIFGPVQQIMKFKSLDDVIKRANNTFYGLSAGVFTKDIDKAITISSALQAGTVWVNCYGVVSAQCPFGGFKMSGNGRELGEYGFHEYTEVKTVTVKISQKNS
HPGD block – blocks human HPGD enzyme activity. P15428. purified HPGD, NADH fluorescence kinetic, PGE2 substrate. Potency, µM, for the others: top-dose activity change, negative = inhibition, actives largely listed as inhibitors. 4.3% of 150,000 active. AID 894; active = well fitted inhibition curve with a large enough effect, not every such curve was filed as active; inconclusive = small, poorly fitted or top-dose-only effect, or another doubt; inactive = no such curve, though single readings can be large or run the other way; note: % is set by controls: 0 for no effect and ±100 for the full control effect
Target sequence (P15428 whole entry, looked up): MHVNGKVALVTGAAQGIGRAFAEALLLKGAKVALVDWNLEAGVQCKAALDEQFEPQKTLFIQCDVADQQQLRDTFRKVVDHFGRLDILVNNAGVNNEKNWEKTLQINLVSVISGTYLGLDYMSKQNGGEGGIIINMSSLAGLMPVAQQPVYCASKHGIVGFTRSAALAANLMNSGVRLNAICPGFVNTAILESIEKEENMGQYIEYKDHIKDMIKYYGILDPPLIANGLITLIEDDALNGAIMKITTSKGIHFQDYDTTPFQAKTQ
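20 nM HPGD preincubated 15 min at room temperature with compound in 50 mM Tris-HCl pH 8, 0.01% Tween 20. Started with 1 mM NAD+ and 30 uM prostaglandin E2; NADH fluorescence (360/450 nm) read 5 times over 30-s intervals, last minus first.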
Lamin A splicing – modulators of lamin A splicing; HeLa LMNA splicing GFP/RFP minigene ratio, 48 h; Potency, µM (titrated, usually from 46.1 µM), inactives show at the top dose ratio change, negative = inhibition, usual class: inhibitors; 0.01% of 200,000 active; AID 1487; active = well fitted inhibition curve with a large enough effect in the signal ratio, with a control signal flat, not every such curve was filed as active; inconclusive = small, poorly fitted or top-dose-only effect, or effect the other way, or a change in a side signal; the % refers to the signal ratio; note: % is set by controls: 0 for no effect and ±100 for the full control effect
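S3 HeLa stable clones carrying a lamin A-EGFP splicing minigene plus DsRed2 were seeded at 600 cells/well in Opti-MEM with 2% FBS, pin-dosed and incubated 48 h at 37°C. Acumen cytometry (488 nm) gave the GFP/RFP total-intensity ratio.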
* hit, by the source's call; ? = inconclusive; / = no result shown; [ ] = another dose, or the depositor's remark. Only some compounds are listed: those with a hit (about 8.8% of all), similar ones and a draw of the others. Unless noted, calls come from the whole dose curve; as a rule, active = well fitted curve in the direction sought with a large enough effect; inconclusive = small, poorly fitted or top-dose-only effect, or another doubt; inactive = no such curve, though single readings can be large; an effect the other way counts as inactive or inconclusive. Potency is the fitted concentration of half-maximal effect.

SMILES	HTT ATP protect	HttQ103 aggreg	ALDH1A1 inh	HPGD block	Lamin A splicing
C#C[C@]1(O)CC[C@@H]2[C@H]3CCC4=CC(=O)CC[C@H]4[C@H]3C(=C)C[C@@]21CC	-3%	18%	/	/	/
O=c1[nH]c(=O)n(Cc2ccccc2)c2nc(-c3ccco3)cc(C(F)(F)F)c12	-27%	4%	?	?	?
CC(=O)C1CCC2C3CC(C)C4=CC(=O)CC[C@@]4(C)C3C(O)C[C@@]12C (stereo not given in full)	-46%	/	-1%	-1%	/
CCCCC(=O)NNC(=S)NC(=O)CCC	7%[1.9 µM]	-6%	-12%	-14%	-11%
O=C(/C=C/c1ccc(O)cc1)c1ccc(O)cc1O	?	-7%	5%	-16%	?
Cc1cnc(C)c(N2CCN(Cc3nc(-c4cccc(F)c4F)oc3C)CC2)n1	14%[10 µM]	9%[9.22 µM]	-6%	/	-1%[46 µM]
COC(=O)/C(Cc1cc(Br)c(OC)c(Br)c1O)=N/O	57%	/	-7%	-9%	/
CC1(C)CC(=O)c2sc(NC(=O)C(C)(C)C)nc2C1	-6%[10 µM]	2%[9.22 µM]	?	/	-9%[46 µM]
CCOC(=O)CC(=O)CSc1ccc2nnc(-c3ccc(C)cc3)n2n1	-7%	-27%	-10%	13µM*	10%
COc1cccc(CNC(=O)C2CCN(S(=O)(=O)N3CCCCC3)CC2)c1	12%	9%	10µM*	-12%	11%
COc1ccc(C(=O)N2CCC3(CCN(C)CC3)CC2)cc1	-39%	/	9%	-1%	/
O=C(NCc1ccco1)/C(=C\c1ccco1)NC(=O)c1ccc(Br)o1	0%[10 µM]	?	28µM*	?	-17%
CCOC(=O)N1CCN(C(=O)c2ccc(CS(=O)(=O)c3c(Cl)cccc3Cl)o2)CC1	/	0.0009µM*	-2%	-5%	-11%
CC(C)N(C(=O)CSc1nnc(Cn2nnc3ccccc32)n1C)C(C)C	21%	8%	4%	1%	-5%
Cc1ccc2nc(C)c(C(=O)NN=C3CCN(C)CC3)n2c1	-116%	?	7.9µM*	/	14%[46 µM]
CC(=O)O[C@H]1CC[C@@]2(C)[C@@H](CC[C@@]3(C)[C@H]2C(=O)C=C2[C@H]4C[C@](C)(C(=O)OCCN5CCCCC5)CC[C@]4(C)CC[C@@]23C)C1(C)C	-3%	/	/	/	/
COc1cccc(NC(=O)CSc2ncnc3c2cnn3Cc2ccccc2)c1	-57%	14%	?	-29%	-2%
O=c1c2oc3ccccc3c2[nH]c(=S)n1-c1ccc(F)cc1	-4%	-24%	-6%	/	7%[9.22 µM]
Cc1noc2ncnc(N3CCCCC3)c12	-5%	9%[9.22 µM]	32µM*	/	/
COc1cc(/C=N/NC(=O)CCC(=O)NCc2ccccc2)cc(OC)c1OC	/	-4%	2%	-6%	?
CCCS(=O)(=O)c1c(S(=O)(=O)CCC)c2ccc(C(N)=O)cn2c1C(=O)c1ccc(OC)cc1	-4%[10 µM]	-3%[9.22 µM]	?	/	/
O=C(c1cc(-c2ccccn2)nc2c(Cl)cccc12)N1CCN(C(=O)C2CCCO2)CC1 (stereo not given)	-9%	19%	-6%	-16%	-2%
CCn1c(O)c(C=Nc2ccccc2)oc1=S	-22%[10 µM]	6%	20µM*	16µM*	10%
COc1cccc(-c2ccc3ncnc(N4CCOCC4)c3c2)c1	-166%	/	47%	/	?
O=C(CCBr)N1CCN(C(=O)CCBr)CC1	1%	12%	0.89µM*	?	?
SMILES	HTT ATP protect	HttQ103 aggreg	ALDH1A1 inh	HPGD block	Lamin A splicing
Cc1c(Cl)cccc1NC(=O)N1CCC(CN2CCCC2)CC1	/	/	/	/	7%[46 µM]
CC(C)NC(=O)CSc1nnc(-c2ccc(F)cc2)c2ccccc12	13µM*	25%	-8%	/	/
C=C1c2cccc(O)c2C(O)=C2C(=O)[C@]3(O)C(O)=C(C(N)=O)C(=O)[C@@H](N(C)C)[C@@H]3[C@@H](O)[C@H]12	24%[10 µM]	7%[9.22 µM]	-2%	/	/
COc1ccccc1NC(=O)CN1C(=O)C2(OCCCO2)c2ccccc21	-2%	-3%	22µM*	-1%	-18%
CCc1nc2ccc(C(=O)NCc3ccc(OC)c(OC)c3)cc2nc1CC	/	/	/	/	6%[46 µM]
CSC(=[SH+])N=N/C(=C1/C=CC=CN1)c1ccccn1.[Cu][Br]	/	/	0.63µM*	?	/
Cc1ccc(S(=O)(=O)/N=C(/Nc2ccc3[nH]c(=O)[nH]c3c2)c2ccc(F)cc2)cc1	30%[10 µM]	5%	8.9µM*	/	?
CCOC(=O)C1CCCN(C2CC(=O)N(c3ccccc3)C2=O)C1 (stereo not given)	-6%	15%	?	/	?
Cc1cc(C)nc(N2CCN(c3nnnn3-c3ccccc3)CC2)n1	5%	-5%	22µM*	-6%	-5%
COc1ccc(N2CC(NC(=O)COc3ccc4ccccc4c3)CC2=O)cc1 (stereo not given)	/	/	/	/	14%[46 µM]
Cc1ccc(Cl)cc1N(CC(=O)Nc1cccc(N(C)S(C)(=O)=O)c1)S(C)(=O)=O	-4%[10 µM]	3%	-5%	/	-10%[46 µM]
COc1ccc(C2=C(Nc3ccc(C)cc3)c3ccccc3C2=O)cc1	-13%[10 µM]	16%	7%	-6%	-15%
CCOc1cc(/C=N/NC(N)=O)cc(Br)c1OCC(=O)Nc1cccc2ccccc12	-5%	4%[9.22 µM]	6%	-16%	18%
Cc1cc(C=O)c2c(c1)C=CC1(Oc3ccccc3C(=O)N1C)O2 (stereo not given)	4%[10 µM]	-23%	-8%	-9%	?
COc1ccc(/C=C2\CCn3c2nc2cc(C(=O)O)ccc2c3=O)cc1OC	-7%[10 µM]	13%[9.22 µM]	/	/	-3%[46 µM]
O=[N+]([O-])c1ccc(COc2cccc(CNc3ccc(F)cc3)c2)cc1	-22%[10 µM]	11%	14µM*	-8%	?
Cc1ncc(CO)c(/C=N/NC(=O)c2ccc(Br)cc2)c1O	40%[10 µM]	11µM*	?	?	?
Cc1ccc(/C(C#N)=C\c2ccc(N3CCOCC3)o2)cc1	17%[10 µM]	-5%[9.22 µM]	10µM*	?	?
O=C(N/N=C(\c1ccccc1)c1ccccn1)c1cccc([N+](=O)[O-])c1	-139%	6.3µM*	18µM*	/	17%[46 µM]
O=C(CSc1ccc(-c2ccco2)nn1)NC1CCCC1	-35%	-13%	35µM*	/	/
Cc1ccc(OCC(=O)Nc2nnc(SCc3cc(=O)n4cc(C)ccc4n3)s2)cc1	/	/	/	/	-3%[46 µM]
COc1ccc(-n2c(=O)c(-c3cccs3)nc3cnc(N(C)C)nc32)cc1	36%	/	?	/	3%
COc1ccccc1OCCOCCOc1ccc(C)cc1[N+](=O)[O-]	15%[10 µM]	-2%	?	-9%	-4%
Cc1cc(C)n(CCOc2ccc(Cl)cc2Cl)n1	1%	-13%	-2%	32µM*	5%
Cc1cc(-c2n[nH]c(=S)n2/N=C/c2ccc(Br)s2)n[nH]1	-84%[10 µM]	?	-15%	13µM*	10%
O=C(O)CSc1nnc(Cn2nnc3ccccc32)n1CCc1ccccc1	1%	19%	-6%	?	3%
C=CCN=C1NN=C(c2cc(C)n(CC=C)c2C)CS1	-7%[10 µM]	-10%	?	-26%	7%
CCCCCCCC/C=C\CCCCCCCCOC[C@H](COP(=O)([O-])OCC[N+](C)(C)C)OC(C)=O	15%	/	7%	-9%	/
CC(=O)N1CCN(c2ccc(NC(=O)c3ccc(N4CCCC4)c([N+](=O)[O-])c3)cc2Cl)CC1	-7%[10 µM]	-5%	7.9µM*	-5%	1%
